About 83,000 compounds went through this panel and 20% of them were active in at least one assay; those are over-represented in the sample as a whole.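 Values shown are percent growth following 48 h exposure of cells in 96-well plates to a single concentration of compound; below 10 was considered active.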 Activity calls are given as the source filed them.

One assay has as its system OVCAR-3 ovarian. Description: NCI-60 one-dose screen, 48 h (100 = growth as untreated, 0 = no growth, -100 = all killed). Conditions: 10 µM unless noted.
As to `CCCCCCC(CC#N)(CCC)CCCC` (stereo not given), the growth was 119% (inactive). In the case of `COc1ccc(NC(=O)c2ccccc2-c2ccccc2)c(C(N)=O)c1`, the growth is -22.4% (active). In the case of `Cc1ccc(-c2csc(N)n2)cc1`, the growth is 114% (inactive). Regarding `NS(=O)(=O)c1ccc(N2CC(c3nc4ccccc4[nH]3)CC2=O)cc1` (stereo not given), the growth was 104% (inactive). On to `Cc1nn(-c2ccccc2)c2nc(N)c(C3=NCCO3)nc12`, for which the growth is 114% (inactive). Consider `CCCCNCCCN(CCCC)CCCNCCCC`, for which the growth is 107% (inactive). The same measure, in the same setting: the same measure for `C1CCC(C(CC2CCCCN2)C2CCCCC2)CC1` (stereo not given): -3.79% (active); for `Oc1c(Cl)cc(Cl)c(Cl)c1Cc1c(O)c(Cl)cc(Cl)c1Cl`: 10.8% (inactive).

Consider `CSc1nc(Nc2ccc(S(=O)(=O)Nc3ccon3)cc2)c(C#N)c(-c2ccc(Cl)cc2)n1`, for which the growth is 122% (inactive). As to `COc1cccc(C=Nc2cc(C(C)C)c(O)cc2C)c1O`, the growth is 100% (inactive).

For the compound `Cn1c(N2N=C(c3ccc(Cl)cc3)CC2c2ccccc2)nc(-c2ccccc2)c(C#N)c1=O` (stereo not given), the growth is 71.7% (inactive).

On to `NC(=NCCCCCCN=C(N)/N=C(\N)Nc1ccc(Cl)cc1)/N=C(\N)Nc1ccc(Cl)cc1`, for which the growth was 17% (inactive). For `Oc1c(N=Nc2nn[nH]n2)ccc2ccccc12`, the growth is 71.6% (inactive). In the case of `Cc1ccc(/C=C/C(=O)c2ccc(F)cc2)s1`, the growth is 87% (inactive). Still for that read-out and setting: the same measure for `CC[N+](CCCCCCCCCC[N+](CC)(c1ccccn1)c1ccccn1)(c1ccccn1)c1ccccn1`: 3.49% (active); for `O=C(c1ccc(N2CCOCC2)cc1[N+](=O)[O-])N1CCOCC1`: 110% (inactive).

In the case of `Cc1ccc(-c2c3c(N)nc(-c4ccncc4)nc3nc3c2c(C)nn3-c2ccccc2)cc1`, the growth was 73.6% (inactive). Same read-out and setting: to `COc1cccc(CCN2C(=O)CCC3=C2CCC3=O)c1` belongs 114% (inactive); to `CC(=O)c1nn(-c2ccccc2)c(=Nc2ccccc2)cc1C`, 113% (inactive). On the same count and under the same terms, to `COc1ccc(-c2nc3sc4c(c3c(=O)[nH]2)CCCCCC4)cc1` belongs 44.2% (inactive); to `CCOC(=O)/C(=C/CC/C(C)=C/CC/C(C)=C/CCc1ccoc1)CC(=O)N1CCCCC1`, 12.5% (inactive); to `CC1CC=CCC1C1OCC(C)(C)CO1` (stereo not given), 109% (inactive).

Turning to `Cc1[nH]c(=O)[nH]c(=O)c1CCSSCCc1c(C)[nH]c(=O)[nH]c1=O`, the growth was 117% (inactive).

With `CC(NNC(=S)N1CCCCCC1)c1ccc2ccccc2n1` (stereo not given), the growth is 47.4% (inactive).

Take `NS(=O)(=O)c1ccc(-n2nc(-c3ccc(Br)cc3)ccc2=O)cc1`: the growth was 70.9% [100 µM] (inactive). As to `CCOc1cc(CCNS(=O)(=O)c2ccc(C)cc2)c(C(C)=O)cc1OCC`, the growth was 71.8% [100 µM] (inactive). Still for that read-out and setting: to `CC(=O)N1N=C(c2ccc(Nc3ccnc4cc(Cl)ccc34)cc2)CC1c1ccc(Cl)cc1` (stereo not given) belongs 29.2% (inactive); to `COC(=O)[C@H](Cc1cnc[nH]1)NC(=O)[C@@H](NC(=O)Nc1cc(C(F)(F)F)cc(C(F)(F)F)c1)C(C)C`, -100% [100 µM] (active); to `CCCCCCCCCCCCC1CCCC(C)C1` (stereo not given), 108% (inactive). The same measure, in the same setting: to `FC(F)(F)c1ccc(-c2cnc(-c3nn[nH]n3)nc2NC2CCCCCC2)cc1` belongs 31% [50 µM] (inactive); to `CCCCCc1c(C)[nH]c(/C=C2\N=C(c3ccc[nH]3)C=C2OCc2ccccc2)c1C`, -89% [100 µM] (active). With `COc1c(Br)cc(C(c2cc(Br)c(OC)c(Br)c2)c2ccccc2C(=O)O)cc1Br`, the growth was 109% (inactive). As to `CCOC(=O)C(C(=O)OCC)C1CCCCC1`, the growth was 110% (inactive).

With `CCCCCCCC[Si](OCC)(OCC)OCC`, the growth was 106% (inactive). With `C[C@H]1O[C@@H](O[C@H]2[C@@H](O)C[C@H](O[C@H]3[C@@H](O)C[C@H](O[C@H]4CC[C@]5(C)C6CC[C@]7(C)[C@@H](C8=CC(=O)OC8)CC[C@]7(O)C6CC[C@@H]5C4)O[C@@H]3C)O[C@@H]2C)C[C@H](O)[C@@H]1O` (stereo not given in full), the growth is -100% (active).

A further assay concerns HS 578T breast. The description is as above. The following applies: 10 µM unless noted.
For the compound `CCCCCCC(CC#N)(CCC)CCCC` (stereo not given), the growth is 95.3% (inactive). Same read-out and setting: to `COc1ccc(NC(=O)c2ccccc2-c2ccccc2)c(C(N)=O)c1` belongs 38.9% (inactive).

As to `Cc1ccc(-c2csc(N)n2)cc1`, the growth is 115% (inactive). The same measure, in the same setting: to `NS(=O)(=O)c1ccc(N2CC(c3nc4ccccc4[nH]3)CC2=O)cc1` (stereo not given) belongs 98.2% (inactive); to `Cc1nn(-c2ccccc2)c2nc(N)c(C3=NCCO3)nc12`, 82.2% (inactive); to `CCCCNCCCN(CCCC)CCCNCCCC`, 80.2% (inactive).

`C1CCC(C(CC2CCCCN2)C2CCCCC2)CC1` (stereo not given): the growth was 57% (inactive). On the same count and under the same terms, to `Oc1c(Cl)cc(Cl)c(Cl)c1Cc1c(O)c(Cl)cc(Cl)c1Cl` belongs -1.24% (active); to `CSc1nc(Nc2ccc(S(=O)(=O)Nc3ccon3)cc2)c(C#N)c(-c2ccc(Cl)cc2)n1`, 106% (inactive); to `O=C(Nc1nc2ccc(OC(F)(F)F)cc2s1)c1ccc(F)cc1`, 38.6% (inactive). Same read-out and setting: to `Cn1c(N2N=C(c3ccc(Cl)cc3)CC2c2ccccc2)nc(-c2ccccc2)c(C#N)c1=O` (stereo not given) belongs 86.5% (inactive); to `NC(=NCCCCCCN=C(N)/N=C(\N)Nc1ccc(Cl)cc1)/N=C(\N)Nc1ccc(Cl)cc1`, 18.1% (inactive); to `Oc1c(N=Nc2nn[nH]n2)ccc2ccccc12`, 91% (inactive). Turning to `Cc1ccc(/C=C/C(=O)c2ccc(F)cc2)s1`, the growth is 102% (inactive).

Turning to `CC[N+](CCCCCCCCCC[N+](CC)(c1ccccn1)c1ccccn1)(c1ccccn1)c1ccccn1`, the growth was 28.5% (inactive). As to `O=C(c1ccc(N2CCOCC2)cc1[N+](=O)[O-])N1CCOCC1`, the growth was 33% (inactive). Turning to `Cc1ccc(-c2c3c(N)nc(-c4ccncc4)nc3nc3c2c(C)nn3-c2ccccc2)cc1`, the growth was 32.7% (inactive). Consider `COc1cccc(CCN2C(=O)CCC3=C2CCC3=O)c1`, for which the growth was 130% (inactive). The same measure, in the same setting: to `CC(=O)c1nn(-c2ccccc2)c(=Nc2ccccc2)cc1C` belongs 114% (inactive); to `COc1ccc(-c2nc3sc4c(c3c(=O)[nH]2)CCCCCC4)cc1`, 58.4% (inactive). As to `CCOC(=O)/C(=C/CC/C(C)=C/CC/C(C)=C/CCc1ccoc1)CC(=O)N1CCCCC1`, the growth is 74.3% (inactive). Same read-out and setting: the same measure for `Cc1[nH]c(=O)[nH]c(=O)c1CCSSCCc1c(C)[nH]c(=O)[nH]c1=O`: 142% (inactive); for `CC(NNC(=S)N1CCCCCC1)c1ccc2ccccc2n1` (stereo not given): 78.5% (inactive).

With `CC(=O)N1N=C(c2ccc(Nc3ccnc4cc(Cl)ccc34)cc2)CC1c1ccc(Cl)cc1` (stereo not given), the growth was 41% (inactive). Regarding `CCCCCCCCCCCCC1CCCC(C)C1` (stereo not given), the growth was 93.3% (inactive). Still for that read-out and setting: to `COc1c(Br)cc(C(c2cc(Br)c(OC)c(Br)c2)c2ccccc2C(=O)O)cc1Br` belongs 101% (inactive). Regarding `CCOC(=O)C(C(=O)OCC)C1CCCCC1`, the growth was 109% (inactive). The same measure, in the same setting: the same measure for `N#Cc1ncc(-c2ccc(C(F)(F)F)cc2)c(NC2CCCCCC2)n1`: 46.5% (inactive). With `CCCCCCCC[Si](OCC)(OCC)OCC`, the growth is 109% (inactive). Same read-out and setting: to `C[C@H]1O[C@@H](O[C@H]2[C@@H](O)C[C@H](O[C@H]3[C@@H](O)C[C@H](O[C@H]4CC[C@]5(C)C6CC[C@]7(C)[C@@H](C8=CC(=O)OC8)CC[C@]7(O)C6CC[C@@H]5C4)O[C@@H]3C)O[C@@H]2C)C[C@H](O)[C@@H]1O` (stereo not given in full) belongs -1.73% (active).

The record behind these values is PubChem BioAssay (NCI).
